# In publication PMC7862700, “An all-to-all approach to the identification of sequence-specific readers for epigenetic DNA modifications on cytosine”:
# Key:
# Assay in all cases: DAPPL (digital affinity profiling via proximity ligation, sequencing); 10 mM Tris-HCl pH 7.5, 50 mM NaCl, 1 mM DTT, 4% glycerol, room temperature, 30 min; GST-TFs on glutathione beads, 16-mer random dsDNA library, 0.1% formaldehyde crosslink after washing; high values mean tight binding
# Settings in all cases: protein: recombinant; tags: N-terminal GST; dsDNA, one strand shown
# FLI1 = target: T1, FLI1 (Homo sapiens, UniProt Q01543 1-452)
# T1 sequence: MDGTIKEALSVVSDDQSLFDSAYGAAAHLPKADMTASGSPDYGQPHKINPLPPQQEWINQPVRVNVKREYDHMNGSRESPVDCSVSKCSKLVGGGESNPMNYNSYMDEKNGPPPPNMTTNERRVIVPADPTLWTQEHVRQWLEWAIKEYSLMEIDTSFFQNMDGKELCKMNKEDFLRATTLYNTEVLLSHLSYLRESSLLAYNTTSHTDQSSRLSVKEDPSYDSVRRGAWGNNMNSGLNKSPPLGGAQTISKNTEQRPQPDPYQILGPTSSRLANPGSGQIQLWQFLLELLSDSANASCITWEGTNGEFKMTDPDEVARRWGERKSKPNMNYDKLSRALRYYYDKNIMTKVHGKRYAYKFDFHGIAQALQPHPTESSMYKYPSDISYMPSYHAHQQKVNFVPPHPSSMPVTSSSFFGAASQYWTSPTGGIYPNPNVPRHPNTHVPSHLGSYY
# In short: (§1)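 After expression in yeast as GST fusions, human transcription factors were bound to glutathione beads, DNA-barcoded and mixed with a tag-only sample. The pools were incubated with 200 nmole of a 16-mer random double-stranded DNA library in Tris/NaCl/DTT/glycerol buffer (30 min, room temperature), washed and crosslinked with 0.1% formaldehyde. Proximity ligation with BsaI/T4 ligase ran for 1 h at 37 °C, before PCR amplification and sequencing on an Illumina NextSeq500. Binding signal is a hexamer's read frequency for a factor divided by its frequency for the tag-only sample.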
# ELK1 = target: T2, ELK1 (Homo sapiens, UniProt P19419 1-428)
# T2 sequence: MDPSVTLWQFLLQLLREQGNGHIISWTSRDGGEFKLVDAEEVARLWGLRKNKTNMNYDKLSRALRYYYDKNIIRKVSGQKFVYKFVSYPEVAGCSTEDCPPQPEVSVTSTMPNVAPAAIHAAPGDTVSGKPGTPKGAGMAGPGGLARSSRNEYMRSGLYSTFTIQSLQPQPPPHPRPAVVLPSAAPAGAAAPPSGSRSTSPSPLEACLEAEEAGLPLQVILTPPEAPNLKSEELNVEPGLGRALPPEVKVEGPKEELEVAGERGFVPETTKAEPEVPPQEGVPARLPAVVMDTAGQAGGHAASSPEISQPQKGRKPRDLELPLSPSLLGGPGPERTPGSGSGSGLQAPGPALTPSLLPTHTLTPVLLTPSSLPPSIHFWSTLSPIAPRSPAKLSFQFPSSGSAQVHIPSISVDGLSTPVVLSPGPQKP
# In short: as §1
# GABPA = target: T3, GABPA (Homo sapiens, UniProt Q06546 1-454)
# T3 sequence: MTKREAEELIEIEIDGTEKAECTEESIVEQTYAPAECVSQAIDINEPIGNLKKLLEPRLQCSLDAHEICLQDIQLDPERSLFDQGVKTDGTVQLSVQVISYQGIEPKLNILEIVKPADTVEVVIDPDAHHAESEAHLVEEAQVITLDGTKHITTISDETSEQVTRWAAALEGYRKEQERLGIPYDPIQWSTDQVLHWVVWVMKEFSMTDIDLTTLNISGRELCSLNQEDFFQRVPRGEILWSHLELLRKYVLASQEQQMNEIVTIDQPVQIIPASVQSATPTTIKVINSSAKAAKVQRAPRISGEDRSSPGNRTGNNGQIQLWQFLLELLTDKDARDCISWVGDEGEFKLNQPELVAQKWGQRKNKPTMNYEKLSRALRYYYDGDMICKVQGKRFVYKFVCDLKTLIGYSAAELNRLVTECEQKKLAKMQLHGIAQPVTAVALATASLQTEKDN
# In short: as §1
# ERG = target: T4, ERG (Homo sapiens, UniProt P11308 1-479)
# T4 sequence: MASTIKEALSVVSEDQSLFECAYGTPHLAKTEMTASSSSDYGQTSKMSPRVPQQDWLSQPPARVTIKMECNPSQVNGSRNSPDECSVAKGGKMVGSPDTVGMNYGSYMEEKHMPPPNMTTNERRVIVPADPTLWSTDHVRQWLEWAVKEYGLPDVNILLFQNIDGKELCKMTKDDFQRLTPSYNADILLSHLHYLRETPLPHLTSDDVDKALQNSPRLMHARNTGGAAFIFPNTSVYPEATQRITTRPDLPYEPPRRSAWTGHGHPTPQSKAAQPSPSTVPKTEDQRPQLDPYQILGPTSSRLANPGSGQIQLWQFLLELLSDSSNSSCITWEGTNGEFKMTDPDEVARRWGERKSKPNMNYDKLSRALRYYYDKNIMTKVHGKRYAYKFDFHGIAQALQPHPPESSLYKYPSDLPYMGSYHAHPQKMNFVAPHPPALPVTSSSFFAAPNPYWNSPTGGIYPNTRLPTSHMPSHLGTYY
# In short: as §1
# ELF1 = ELF1 (Homo sapiens, UniProt P32519 1-619)
# Chain of ELF1 (P32519 whole entry): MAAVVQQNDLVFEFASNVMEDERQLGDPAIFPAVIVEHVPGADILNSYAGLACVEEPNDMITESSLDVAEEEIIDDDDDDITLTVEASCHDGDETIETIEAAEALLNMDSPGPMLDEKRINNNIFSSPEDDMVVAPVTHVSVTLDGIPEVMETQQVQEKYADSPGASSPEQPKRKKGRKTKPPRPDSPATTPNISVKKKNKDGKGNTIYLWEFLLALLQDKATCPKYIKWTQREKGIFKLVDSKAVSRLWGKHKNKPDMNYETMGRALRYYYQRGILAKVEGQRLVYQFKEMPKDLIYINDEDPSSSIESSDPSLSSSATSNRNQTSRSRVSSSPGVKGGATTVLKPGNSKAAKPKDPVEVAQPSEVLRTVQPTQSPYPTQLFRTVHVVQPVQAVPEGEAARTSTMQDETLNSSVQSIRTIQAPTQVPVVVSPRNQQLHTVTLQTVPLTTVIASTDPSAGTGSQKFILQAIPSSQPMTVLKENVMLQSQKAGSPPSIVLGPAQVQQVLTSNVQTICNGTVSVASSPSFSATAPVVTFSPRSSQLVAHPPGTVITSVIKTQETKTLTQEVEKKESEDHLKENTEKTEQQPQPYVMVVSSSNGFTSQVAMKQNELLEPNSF
# In short: as §1
# EHF = target: T5, EHF (Homo sapiens, UniProt Q9NZC4 1-300)
# T5 sequence: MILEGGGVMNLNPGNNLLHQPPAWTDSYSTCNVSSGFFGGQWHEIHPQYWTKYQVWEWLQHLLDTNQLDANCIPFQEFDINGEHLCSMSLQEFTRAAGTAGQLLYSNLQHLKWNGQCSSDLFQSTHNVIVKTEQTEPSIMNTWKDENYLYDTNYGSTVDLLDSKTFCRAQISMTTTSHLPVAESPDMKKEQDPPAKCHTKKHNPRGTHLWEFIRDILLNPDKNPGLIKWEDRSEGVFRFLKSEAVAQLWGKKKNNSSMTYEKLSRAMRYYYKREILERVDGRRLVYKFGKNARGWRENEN
# In short: as §1
# SPI1 = SPI1 (Homo sapiens, UniProt P17947 1-270)
# In short: as §1
# SPIB = SPIB (Homo sapiens, UniProt Q01892 1-262)
# Chain of SPIB (Q01892 whole entry): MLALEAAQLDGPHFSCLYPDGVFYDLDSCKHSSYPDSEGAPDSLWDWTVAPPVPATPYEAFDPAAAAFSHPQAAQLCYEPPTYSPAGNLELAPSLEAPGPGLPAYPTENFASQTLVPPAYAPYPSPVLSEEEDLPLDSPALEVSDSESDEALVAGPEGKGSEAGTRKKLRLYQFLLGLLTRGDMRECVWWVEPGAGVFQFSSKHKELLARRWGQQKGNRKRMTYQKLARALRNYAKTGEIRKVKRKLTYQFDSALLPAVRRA
# In short: as §1
# ELK3 = target: T6, ELK3 (Homo sapiens, UniProt P41970 1-407)
# T6 sequence: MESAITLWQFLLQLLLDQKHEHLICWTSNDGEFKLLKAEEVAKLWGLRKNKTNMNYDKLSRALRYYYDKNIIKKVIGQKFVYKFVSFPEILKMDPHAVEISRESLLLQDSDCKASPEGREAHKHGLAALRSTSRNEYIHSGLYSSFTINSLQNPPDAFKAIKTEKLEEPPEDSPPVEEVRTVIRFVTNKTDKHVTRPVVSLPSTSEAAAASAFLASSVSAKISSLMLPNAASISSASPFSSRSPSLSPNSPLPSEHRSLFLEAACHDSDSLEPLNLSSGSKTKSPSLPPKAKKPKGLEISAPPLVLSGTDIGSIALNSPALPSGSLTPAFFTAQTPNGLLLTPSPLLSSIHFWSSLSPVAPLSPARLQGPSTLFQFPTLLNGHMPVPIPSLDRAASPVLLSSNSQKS
# In short: as §1
sequence,measurement,setting,value
ATACGA,binding signal,FLI1,"1.09 fold enrichment (6-mer frequency, TF over GST control)"
same,binding signal,ELK1,"1.12 fold enrichment (6-mer frequency, TF over GST control)"
same,binding signal,GABPA,"1.1 fold enrichment (6-mer frequency, TF over GST control)"
same,binding signal,ERG,"1.14 fold enrichment (6-mer frequency, TF over GST control)"
same,binding signal,ELF1,"1.14 fold enrichment (6-mer frequency, TF over GST control)"
same,binding signal,EHF,"1.12 fold enrichment (6-mer frequency, TF over GST control)"
same,binding signal,SPI1,"1.08 fold enrichment (6-mer frequency, TF over GST control)"
same,binding signal,SPIB,"1.09 fold enrichment (6-mer frequency, TF over GST control)"
same,binding signal,ELK3,"1.23 fold enrichment (6-mer frequency, TF over GST control)"
CTACCA,binding signal,FLI1,"1.27 fold enrichment (6-mer frequency, TF over GST control)"
same,binding signal,ELK1,"1.27 fold enrichment (6-mer frequency, TF over GST control)"
same,binding signal,GABPA,"1.42 fold enrichment (6-mer frequency, TF over GST control)"
same,binding signal,ERG,"1.29 fold enrichment (6-mer frequency, TF over GST control)"
same,binding signal,ELF1,"1.39 fold enrichment (6-mer frequency, TF over GST control)"
same,binding signal,EHF,"1.22 fold enrichment (6-mer frequency, TF over GST control)"
same,binding signal,SPI1,"1.26 fold enrichment (6-mer frequency, TF over GST control)"
same,binding signal,SPIB,"1.23 fold enrichment (6-mer frequency, TF over GST control)"
same,binding signal,ELK3,"1.16 fold enrichment (6-mer frequency, TF over GST control)"
CTATGG,binding signal,FLI1,"1.25 fold enrichment (6-mer frequency, TF over GST control)"
same,binding signal,ELK1,"1.14 fold enrichment (6-mer frequency, TF over GST control)"
same,binding signal,GABPA,"1.21 fold enrichment (6-mer frequency, TF over GST control)"
same,binding signal,ERG,"1.15 fold enrichment (6-mer frequency, TF over GST control)"
same,binding signal,ELF1,"1.19 fold enrichment (6-mer frequency, TF over GST control)"
same,binding signal,EHF,"1.3 fold enrichment (6-mer frequency, TF over GST control)"
same,binding signal,SPI1,"1.17 fold enrichment (6-mer frequency, TF over GST control)"
same,binding signal,SPIB,"1.19 fold enrichment (6-mer frequency, TF over GST control)"
same,binding signal,ELK3,"1.2 fold enrichment (6-mer frequency, TF over GST control)"
TTCCTA,binding signal,FLI1,"1.82 fold enrichment (6-mer frequency, TF over GST control)"
same,binding signal,ELK1,"1.72 fold enrichment (6-mer frequency, TF over GST control)"
same,binding signal,GABPA,"1.55 fold enrichment (6-mer frequency, TF over GST control)"
same,binding signal,ERG,"1.78 fold enrichment (6-mer frequency, TF over GST control)"
same,binding signal,ELF1,"1.63 fold enrichment (6-mer frequency, TF over GST control)"
same,binding signal,EHF,"1.59 fold enrichment (6-mer frequency, TF over GST control)"
same,binding signal,SPI1,"1.7 fold enrichment (6-mer frequency, TF over GST control)"
same,binding signal,SPIB,"1.93 fold enrichment (6-mer frequency, TF over GST control)"
same,binding signal,ELK3,"1.74 fold enrichment (6-mer frequency, TF over GST control)"
TTGACT,binding signal,FLI1,"1.19 fold enrichment (6-mer frequency, TF over GST control)"
same,binding signal,ELK1,"1.19 fold enrichment (6-mer frequency, TF over GST control)"
same,binding signal,GABPA,"1.15 fold enrichment (6-mer frequency, TF over GST control)"
same,binding signal,ERG,"1.18 fold enrichment (6-mer frequency, TF over GST control)"
same,binding signal,ELF1,"1.15 fold enrichment (6-mer frequency, TF over GST control)"
same,binding signal,EHF,"1.06 fold enrichment (6-mer frequency, TF over GST control)"
same,binding signal,SPI1,"1.19 fold enrichment (6-mer frequency, TF over GST control)"
same,binding signal,SPIB,"1.18 fold enrichment (6-mer frequency, TF over GST control)"
same,binding signal,ELK3,"1.03 fold enrichment (6-mer frequency, TF over GST control)"
ACCGAC,binding signal,FLI1,"1.41 fold enrichment (6-mer frequency, TF over GST control)"
same,binding signal,ELK1,"1.29 fold enrichment (6-mer frequency, TF over GST control)"
same,binding signal,GABPA,"1.29 fold enrichment (6-mer frequency, TF over GST control)"
same,binding signal,ERG,"1.29 fold enrichment (6-mer frequency, TF over GST control)"
same,binding signal,ELF1,"1.3 fold enrichment (6-mer frequency, TF over GST control)"
same,binding signal,EHF,"1.23 fold enrichment (6-mer frequency, TF over GST control)"
same,binding signal,SPI1,"1.4 fold enrichment (6-mer frequency, TF over GST control)"
same,binding signal,SPIB,"1.34 fold enrichment (6-mer frequency, TF over GST control)"
same,binding signal,ELK3,"1.35 fold enrichment (6-mer frequency, TF over GST control)"
AAACGC,binding signal,FLI1,"1.24 fold enrichment (6-mer frequency, TF over GST control)"
same,binding signal,ELK1,"1.17 fold enrichment (6-mer frequency, TF over GST control)"
same,binding signal,GABPA,"1.28 fold enrichment (6-mer frequency, TF over GST control)"
same,binding signal,ERG,"1.34 fold enrichment (6-mer frequency, TF over GST control)"
same,binding signal,ELF1,"1.27 fold enrichment (6-mer frequency, TF over GST control)"
same,binding signal,EHF,"1.25 fold enrichment (6-mer frequency, TF over GST control)"
same,binding signal,SPI1,"1.22 fold enrichment (6-mer frequency, TF over GST control)"
same,binding signal,SPIB,"1.22 fold enrichment (6-mer frequency, TF over GST control)"
same,binding signal,ELK3,"1.15 fold enrichment (6-mer frequency, TF over GST control)"
